{
  "source": "ChEMBL document CHEMBL4513136",
  "about": "“CO-ADD screening of CSIC (Spain) compounds”",
  "note": "Entries with a potency or affinity are not part of this list.",
  "data": [
    {"tested_on": "Staphylococcus aureus", "conditions": "Concentration 32 ug.mL-1; ASSAY_TEST Inhibition of Bacterial Growth; detection method Absorption (OD600); MEDIA CAMHB; plate type 384well; NBS; CORNING #3640; time 18 hr", "units": {"Inhibition": "%"}, "values": [
      {"molecule": "COc1ccc(OC)c(C(=O)/C=C/c2ccc(O)cc2)c1", "Inhibition": 10.84},
      {"molecule": "O=C(/C=C/c1c[nH]c2ccc(O)cc12)c1cc(O)ccc1O", "Inhibition": 20.75},
      {"molecule": "COc1ccc(OC)c(NC(=O)Nc2ccc(OC)cc2OC)c1", "Inhibition": 5.98},
      {"molecule": "Oc1ccc(-n2cc(-c3cc(O)ccc3O)nn2)cc1", "Inhibition": 19.08},
      {"molecule": "O=C(/C=C/c1ccccc1O)c1cc(O)c(O)cc1O", "Inhibition": 26.82},
      {"molecule": "COc1ccccc1/C=C/C(=O)c1cc(OC)c(OC)cc1OC", "Inhibition": 26.72},
      {"molecule": "COC(=O)c1c(C(Cc2ccccc2)NC(=O)OCc2ccccc2)[nH]c2ccccc12", "note": "(stereo not drawn)", "Inhibition": 22.9},
      {"molecule": "COc1ccc(C(=O)/C=C/c2ccc(OC)cc2OC)cc1", "Inhibition": 6.51},
      {"molecule": "O=C(Cc1cc(O)ccc1O)Nc1ccc(O)cc1O", "Inhibition": 17.97},
      {"molecule": "COc1ccc(OC)c(C(=O)CCc2ccccc2O)c1", "Inhibition": 15.3},
      {"molecule": "COc1ccc(OC)c(C(=O)/C=C/c2c[nH]c3ccc(OC)cc23)c1", "Inhibition": 20.69},
      {"molecule": "O=C(Nc1ccc(O)cc1O)Nc1cc(O)ccc1O", "Inhibition": 10.74},
      {"molecule": "COc1ccc(CN2C(=O)C(C)C2(Cc2cn(C(=O)OC(C)(C)C)c3ccccc23)C(=O)OC(C)(C)C)cc1", "note": "(stereo not drawn)", "Inhibition": 27.02},
      {"molecule": "O=C(Cc1cc(O)ccc1O)Nc1cc(O)ccc1O", "Inhibition": 22.67},
      {"molecule": "COc1ccc(OC)c(CC(=O)Nc2ccc(OC)cc2OC)c1", "Inhibition": 26.56},
      {"molecule": "COc1ccc(NC(=O)Cc2cc(OC)ccc2OC)cc1", "Inhibition": 31.14},
      {"molecule": "COc1ccc(OC)c(C(=O)/C=C/c2ccccc2O)c1", "Inhibition": 11.52},
      {"molecule": "COC(=O)C1(Cc2ccc(OCc3c(Cl)cccc3Cl)cc2)C(C)C(=O)N1Cc1ccc(OC)cc1", "note": "(stereo not drawn)", "Inhibition": 19.17}
    ]}
  ]
}
